We go through 30 sequences from PubChem BioAssay AID1508600 (Functional Genomics Laboratory (NCATS/FGL), 2020).

About 3,700 (7%) of roughly 53,000 sequences were called active.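 The calls were made as follows: active = gene knockdowns whose robust z-score for IL-1 alpha signal is at least 2 or at most -2, so actives lie on both sides; inactive = the rest.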 This excerpt belongs to a sample that is enriched for actives.

A short description of the experiment: Components of the Cytosolic LPS Sensing Pathway: Gene Identification via Genome-wide siRNA Screen.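 Also: robust z of the log signal after scaling to non-targeting control siRNA wells of the plate.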 The note with it: RAW264.7 macrophages, IL-1a HTRF, actives lie on both sides, screened at 100 nM (by protocol), cells primed 5 h with Pam3CSK4 first. The essentials:
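IL-1a HTRF of supernatants after 24 hour LipidA transfection of Pam3CSK4-primed (5 hours) RAW264.7 cells, 48h post-siRNA transfection (100 nM). Scores: percent of plate negative-control median, then log-based robust z-score.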
On the technique in general: In TR-FRET formats the signal depends on donor and acceptor labels being close together.
In the case of CCAAUUACCUGAAUAAAGCTT against Epb41l5, the z-score is 1.19 (inactive).
The value for GGAAGACGGCAACUAUCCATT against Cyp2c50 was 1.23 (inactive); that for CCAACAAUUCUGCCAAGACTT against Arrb2 was -2.57 (active); that for GGACUUCUUGGACCUACUUTT against F5 was -1.55 (inactive).
Regarding GGACUUUCGUCGUACUCGUTT against Terf1, the z-score was -1.73 (inactive).
For GGAAAUCUGAGUGUGCACUTT against Pcdhgb1, the z-score was 1.45 (inactive).
The value for GGAACUGCUAAUCAACCAUTT against Zmynd10 was -2.14 (active); that for GGCCUGAGUAUAAAGUUAGTT against Wbp2 was 1.6 (inactive).
On to CGAAACACUCAAGGUUGUATT against Creb3l2, for which the z-score was -0.314 (inactive).
The figure for CCAUGUGACAGCAUUGUUGTT against Axin1 is 0.754 (inactive).
The value for GCCUACGUGAAAUCUCACATT against Mycl was 0.147 (inactive); that for GGAUUUGAACUCAGAUGUUTT against A430057M04Rik was 2.15 (active); that for GGAUAGACUUGAUUCUUGGTT against Emid1 was 0.491 (inactive).
GGCCAGGAAAAAAUCUGCATT against Neu1: the z-score was -0.293 (inactive).
The value for GCCAACCAAAACCUAAGCATT against Gjc1 was -1.44 (inactive); that for GGGCCAGCAUGUUAUCUGUTT against Kat8 was -0.8 (inactive); that for GGGACACUGUGUCCCUUCUTT against Tmem189 was -0.0937 (inactive).
Turning to GGGAAAGAAUGGUGUGGAATT against Dlx4, the z-score was -1.97 (inactive).
Consider GGUACUGGAUCAAAGAAACTT against Gm11992, for which the z-score was -1.75 (inactive).
GCCCAGAAUGCUCACUAAATT against Sln: the z-score was 0.491 (inactive).
The value for CCGCUAGACAAAUUUUGCCTT against Slc6a2 was 1.45 (inactive).
The value for GCAUUCAGGACCUGUGGCUTT against Olfr890 was -2.33 (active); that for GCCCUAUAUAUCAUUCUAGTT against Rhoa was 1.12 (inactive); that for CCGUUGGAGGUAAUUAGGATT against Dot1l was 0.463 (inactive).
The value for GGGUGCAUCCCAUUCUCUUTT against Pld1 was -0.0755 (inactive); that for GCUUGGUGUAAUCAUGCGCTT against Prl7d1 was 0.314 (inactive); that for GGCAAAGUACUACGUGCAGTT against Sh3bp5 was -0.225 (inactive).
For GGAACACAAUGGGACGAGUTT against Ccl11, the z-score is -1.12 (inactive).
The figure for GGAAAUGAGCCAGGAUGGUTT against Cdca4 is 0.0601 (inactive); for GGAUUUGUUUUCACCAAGATT against Dmd it is 0.3 (inactive).
